High-throughput results (PubChem BioAssay)
D2 antagonist: D2 dopamine receptor (human) antagonism; P14416; HEK293 TREx D2 cells, calcium flux, dopamine EC80; inhibition, % at 10 µM; 340,000 tested, 2% active; AID 485344; in the data active = inhibition above about 30%; inactive = below that, where a call was filed; note: 0% is about no effect
Target sequence (P14416 whole entry, looked up): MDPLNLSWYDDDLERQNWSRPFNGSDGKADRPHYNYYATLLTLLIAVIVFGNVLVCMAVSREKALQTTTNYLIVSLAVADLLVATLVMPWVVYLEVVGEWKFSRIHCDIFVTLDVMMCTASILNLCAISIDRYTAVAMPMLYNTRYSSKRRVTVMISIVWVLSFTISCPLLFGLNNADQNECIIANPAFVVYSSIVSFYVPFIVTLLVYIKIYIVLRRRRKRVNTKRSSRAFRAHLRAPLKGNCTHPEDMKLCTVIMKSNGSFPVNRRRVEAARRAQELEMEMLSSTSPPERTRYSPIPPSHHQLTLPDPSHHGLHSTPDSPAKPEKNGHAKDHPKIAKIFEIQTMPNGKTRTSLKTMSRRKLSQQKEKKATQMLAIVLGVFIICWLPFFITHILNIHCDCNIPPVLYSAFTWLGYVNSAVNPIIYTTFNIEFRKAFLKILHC
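In this primary screen, negative modulation is detected by tracking calcium flux after an EC80 dopamine challenge in inducible HEK293 T-REx D2 cells preexposed to test compound for 180 s.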
D2 PAM-1: positive allosteric modulators of human D2 dopamine receptor | P14416 | HEK293 T-REx D2, calcium flux, EC20 dopamine potentiation | 340,000 tested, 0.34% active | potentiation, % at 10 µM;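 active = potentiation over 3 SD above the plate norm, cut at about 30% in these data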; note: 0% is about no effect
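Potentiation of an EC20 dopamine calcium response measured kinetically over 180 s, after a preceding 180 s compound-only read flagging agonists. Cells: inducible Hek293 Trex D2 line, 4000/well, cultured overnight at 30 C before dye loading.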
D2 ag-1: agonists of human D2 dopamine receptor (beta-arrestin) | DiscoveRx PathHunter D2 beta-arrestin, luminescence, 90 min; 100% = 57 uM dopamine signal | activation, % (test concentration not listed) | 360,000 tested, 0.084% active | P14416; in the data active = activation above about 40%; inconclusive = between about 15% and that limit
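DiscoveRx PathHunter D2 beta-arrestin cells (2,100/well) attached overnight, then compound-stimulated 90 min at 37 C in HBSS/10 mM HEPES/0.1% Tween-20 buffer; beta-galactosidase complementation read by luminescence after 1 h at ambient temperature. Dopamine 57 uM final (EC100) as control.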
D2 PAM-2: positive allosteric modulators of human D2 dopamine receptor. P14416. DiscoveRx D2 beta-arrestin cells, luminescence, 90 min; 100% = 57 uM dopamine signal. potentiation, % (test concentration not listed). 360,000 tested, 0.23% active. AID 624464; in the data active = potentiation above about 50%; inconclusive = mostly about 30% to 49%
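D2 cells co-treated with compound plus 50 nM dopamine (EC20) for 90 min at 37 deg C to detect potentiation. Beta-arrestin recruitment was read as enzyme-fragment luminescence after 1 h at ambient temperature. Full response was set by 57 uM dopamine.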
B2AR arrestin: agonists driving beta-arrestin recruitment to human beta2-adrenergic receptor | beta-arrestin recruitment to beta2AR, cell-based reporter | P07550 | 330,000 tested, 0.02% active | AID 492947 | Potency, µM (titrated, usually from 46.1 µM), inactives show at the highest dose activation, usual class: activators;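 note: potency is the fitted concentration of half-maximal effect; 0% = DMSO controls and full agonism = EC100 isoproterenol or metaproterenol; nearly all actives have a fitted effect of over 65% in size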
D2 ag-2: D2 dopamine receptor (human) agonism; P14416; HEK293 T-REx D2 cells, calcium flux agonist mode; activation, % at 2 µM; 340,000 tested, 0.53% active; AID 485358;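 active = activation over 3 SD above normal in the single-dose calcium agonist read, cut at about 30% in these data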; note: 0% is about no effect
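Calcium-flux readout, 1 cycle/sec over 180 s following compound pin transfer, in inducible HEK293 Trex D2 cells (force-coupled); dopamine controls included. Positive calcium responses during this window marked compounds as potential agonists.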
D3 arrestin ag: confirmation of human D3 dopamine receptor agonists, beta-arrestin | Potency, µM (titrated, usually from 76.9 µM), without a hit: at the highest dose activation, hits mostly activators | 2,300 tested, 4% active | shares compounds with D2 ag-2 | DiscoveRx D3 beta-arrestin cells, luminescence, 90 min | AID 720506;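 note: potency is the fitted concentration of half-maximal effect; 100% = dopamine control response; nearly all actives have a fitted effect of over 70% in size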
D2 ag-3: activates human D2 dopamine receptor in D3 counterscreen | DiscoveRx PathHunter D2 beta-arrestin, luminescence, 90 min; response scale: percent relative to full dopamine signal | 2,300 tested, 5.9% active | Potency, µM (doses to about 76.9 µM), without a hit: top-dose activation, most hits filed as activators | shares compounds with D2 ag-2 | AID 720507; note: potency is the fitted concentration of half-maximal effect; % of control where 0% means no effect; nearly all actives have a fitted effect of over 70% in size
An asterisk follows results filed as active. This is a sample that favours compounds with a hit; in the whole collection about 2.4% have one here. Unless noted, calls come from the whole dose curve; as a rule, active = well fitted activation curve with a large enough effect; inconclusive = small, poorly fitted or top-dose-only effect; inactive = flat fitted curve, though single readings scatter.

What do the screens show for `CC(C)(C)OC(=O)N1CCN(C(=O)c2[nH]cnc2C(=O)Nc2ccc(Cl)cc2)CC1`?
D2 ag-1: -1.2; D2 PAM-2: -23.6; B2AR arrestin: 2.9%

What do the screens show for `COc1cc(OC)cc(-n2c(=O)c3sccc3n(Cc3c(C)cc(C)cc3C)c2=O)c1`?
D2 PAM-1: 2.5; D2 ag-2: 0.1

Results for COCCNC(=O)c1cccc(OC2CCN(C(C)COc3ccccc3)CC2)c1 (centres undefined) ?
D2 antagonist: 25.3; D2 PAM-1: -14.9; D2 ag-1: -3.0; D2 PAM-2: -1.7; B2AR arrestin: 0.3%; D2 ag-2: 44.8*; D3 arrestin ag: 0.2%; D2 ag-3: 13.2%

What do the screens show for `O=C(O)/C=C/C(=O)NCCCc1ccccc1`?
D2 antagonist: 14.5; D2 PAM-1: 6.4; D2 ag-1: -2.5; D2 PAM-2: -2.6; B2AR arrestin: -0.5%; D2 ag-2: 0.0; D3 arrestin ag: -2.9%; D2 ag-3: -4.4%

How did COc1ccc(C(=O)CC(c2ccccc2)S(=O)(=O)c2ccc(C)cc2)cc1 (centres undefined) do in these assays?
D2 antagonist: 18.9; D2 PAM-1: -5.6; B2AR arrestin: -0.2%; D2 ag-2: -0.8

How did C[C@@H]1CCCCCCCCC(=O)OCCN(C(=O)OC(C)(C)C)[C@H](C)CCCCCCCCC(=O)OCCN1C(=O)OC(C)(C)C do in these assays?
D2 ag-1: -2.0; D2 PAM-2: -9.8; B2AR arrestin: 0.0%

Results for CCOc1ccccc1N1CCN(CC(O)COc2ccc3c(C)cc(=O)oc3c2)CC1 (centres undefined) ?
D2 antagonist: 64.8*; D2 PAM-1: -13.9; D2 ag-1: 13.3; D2 PAM-2: -5.6; B2AR arrestin: -0.1%; D2 ag-2: 54.8*; D3 arrestin ag: -4.1%; D2 ag-3: 14.2%

How did Cc1c(NC(=O)CN2C(=O)NC3(CCCCC3)C2=O)c(=O)n(-c2ccccc2)n1C do in these assays?
D2 PAM-1: -2.7; D2 ag-1: -7.6; D2 PAM-2: 0.7; B2AR arrestin: 0.2%

What do the screens show for `O=C(CCC(=O)c1ccccc1)NCCc1c[nH]c2ccccc12`?
D2 antagonist: 5.1; D2 PAM-1: -20.1; D2 ag-1: 3.5; D2 PAM-2: -12.9; B2AR arrestin: -1.0%; D2 ag-2: 66.2*; D3 arrestin ag: 13.7%; D2 ag-3: 5.5%

What do the screens show for `CCOCCCn1c(=N)c(C(=O)NC2CCCC2)cc2c(=O)n3cc(C)ccc3nc21`?
D2 PAM-1: 3.9; D2 ag-2: 0.5

How did CCOC(=O)c1c(C)oc2ccc(OCC(N)=O)cc12 do in these assays?
D2 antagonist: 14.8; D2 PAM-1: -5.0; D2 ag-1: 0.1; D2 PAM-2: -7.2; B2AR arrestin: -0.8%; D2 ag-2: 0.9

How did CCc1nn(CC(=O)NCCCN2CCN(C)CC2)c(=O)c2cc3sccc3n12 do in these assays?
D2 antagonist: -12.2; D2 PAM-1: 9.4; D2 ag-1: -3.3; D2 PAM-2: -14.1; B2AR arrestin: 0.2%; D2 ag-2: 0.5

How did COc1cc2[nH]c(=S)nc(NCC3CCCO3)c2cc1OC (centres undefined) do in these assays?
D2 antagonist: 32.5*; D2 PAM-1: 4.1; D2 ag-1: -1.2; D2 PAM-2: -7.5; B2AR arrestin: -1.1%; D2 ag-2: -0.1; D3 arrestin ag: 1.4%; D2 ag-3: -6.0%

What do the screens show for `COc1ccc2[nH]c(C)c(C(=O)CN3CCN(C/C=C/c4ccccc4)CC3)c2c1`?
D2 antagonist: -0.9; D2 PAM-1: -14.5; D2 ag-1: 0.0; D2 PAM-2: -22.4; B2AR arrestin: -0.1%; D2 ag-2: 2.1

How did CC(C)C[C@@H](CO)N1CCN(CCCc2ccccc2)CCC1=O do in these assays?
D2 antagonist: 34.7*; D2 PAM-1: 7.6; D2 ag-1: -2.0; D2 PAM-2: -7.3; B2AR arrestin: 0.1%; D2 ag-2: -0.8; D3 arrestin ag: -1.3%; D2 ag-3: 17.9%

How did COc1ccc2cc3cc(C(=O)NCCN4CCc5ccccc5C4)sc3nc2c1 do in these assays?
D2 antagonist: 19.1; D2 PAM-1: -28.1; D2 ag-1: 2.6; D2 PAM-2: -13.0; B2AR arrestin: 0.2%; D2 ag-2: 72.1*; D3 arrestin ag: -7.6%; D2 ag-3: inconclusive

How did CCC1(c2ccccc2)NC(=O)N(CC(=O)N2CCN(S(=O)(=O)c3ccccc3)CC2)C1=O (centres undefined) do in these assays?
D2 antagonist: 7.5; D2 PAM-1: -2.6; D2 ag-1: 1.4; D2 PAM-2: -13.3; B2AR arrestin: -0.2%; D2 ag-2: -0.4

What do the screens show for `COC(=O)COn1c(-n2nc(C)cc2C)nc2ccccc2c1=O`?
D2 antagonist: 18.4; D2 PAM-1: -1.9; D2 ag-1: -3.3; D2 PAM-2: -0.9; B2AR arrestin: -0.1%; D2 ag-2: -0.2

Results for COc1ccc(C(=O)/C=C/c2cc(OC)c(O)c(OC)c2)c(F)c1 ?
D2 antagonist: 33.3*; D2 PAM-1: -0.1; D2 ag-1: -3.8; D2 PAM-2: -27.4; B2AR arrestin: 0.2%; D2 ag-2: 25.5; D3 arrestin ag: 3.1%; D2 ag-3: -5.9%

Results for COc1ccc(-c2coc3c(C(=O)NCc4cccc(Cl)c4)cccc23)c(C)c1 ?
D2 ag-1: -5.3; D2 PAM-2: -4.7

What do the screens show for `COC(=O)c1cccc(NC(=O)CN2CCc3ccccc3C2)c1`?
D2 antagonist: 12.5; D2 PAM-1: 5.8; D2 ag-1: -1.1; D2 PAM-2: 0.5; B2AR arrestin: -0.2%; D2 ag-2: 5.3; D3 arrestin ag: inconclusive; D2 ag-3: 14.4%

How did Cc1ccc(OCCCCCCN2CCNCC2)c(Br)c1 do in these assays?
D2 ag-1: 0.9; D2 PAM-2: -30.5

Results for O=C(c1cccs1)N(Cc1ccco1)C1CCS(=O)(=O)C1 (centres undefined) ?
D2 antagonist: 40.8*; D2 PAM-1: -19.9; D2 ag-1: inconclusive; D2 PAM-2: 20.8; B2AR arrestin: 0.0%; D2 ag-2: 58.4*; D3 arrestin ag: 16.6%; D2 ag-3: 24.8%

How did c1nc(N2CCN(Cc3ccc4c(c3)OCO4)CC2)c2[nH]cnc2n1 do in these assays?
D2 ag-1: 9.2; D2 PAM-2: 81.5*; B2AR arrestin: 0.0%; D3 arrestin ag: 16.3%; D2 ag-3: 2.82µM*
